Compounds without any hit were thinned out: in the full panel of roughly 83,000, 20% have a hit.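 Testing used 96-well plates and a 48-hour single-concentration exposure. Example: -40 means 40% of the starting cells died.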 A number with no mark means an inactive call. Calls of active or inactive are those of the source. How the source made its calls: active means growth percent below 10; inactive means the rest.

Some test systems named below: K-562 leukemia; MALME-3M melanoma; MDA-MB-231 breast; RXF 393 renal; SF-268 CNS; SF-295 CNS; SF-539 CNS; UACC-257 melanoma; M14 melanoma; HCT-15 colon.
Holding throughout (test): NCI-60 one-dose screen, 48 h (100 = growth as untreated, 0 = no growth, -100 = all killed)
Common to all, as to settings: 10 µM

Consider `O=c1[nH]c(-c2ccc(Cl)cc2)nc2sc3c(c12)CCCC3`, for which the growth was 69.5% in the assay with K-562 leukemia; 108% in the assay with MALME-3M melanoma; 97.8% in the assay with MDA-MB-231 breast; 89.1% in the assay with RXF 393 renal; 50.7% in the assay on SF-268 CNS; 32.9% in the assay with SF-295 CNS. Moreover, the growth in the assay with SF-539 CNS is 72.1%; with UACC-257 melanoma, 103%; with M14 melanoma, 68.2%; in the assay with HCT-15 colon, 81.1%.
`COc1cc(NC(=O)CCSc2nc3ccc(Cl)cc3c(=O)n2Cc2ccccc2)cc(OC)c1OC`: the growth in the assay with K-562 leukemia is 67.1%; in the assay on MALME-3M melanoma, 84.3%; in the assay with MDA-MB-231 breast, 51.2%; in the assay on RXF 393 renal it was 57.2%; with SF-268 CNS it was 95.1%; in the assay with SF-295 CNS, 66.2%. Also, the growth in the assay with SF-539 CNS is 26.8%; in the assay with UACC-257 melanoma it was 61%; in the assay with M14 melanoma, 75.2%; with HCT-15 colon, 72.5%.
Regarding `COc1ccc(-c2nn(-c3cccc(NC(=O)Nc4ccccc4)c3)cc2-c2ccncc2)cc1Cl`, the growth in the assay on K-562 leukemia was 10.4%; in the assay with MALME-3M melanoma, 17.9%; with MDA-MB-231 breast, -9.47% (active); with RXF 393 renal it was -59.3% (active); with SF-268 CNS it was 27.9%; with SF-295 CNS, -7.17% (active). The growth with SF-539 CNS was -59.1% (active); in the assay on UACC-257 melanoma it was -32.9% (active); with M14 melanoma, 9.94% (active); in the assay with HCT-15 colon, 16.6%.
`CC1(C)Cc2c(sc3ncn4nc(-c5ccc(O)cc5)nc4c23)CO1`: the growth in the assay with K-562 leukemia is 76.8%; with MALME-3M melanoma, 68.2%; with MDA-MB-231 breast it was 70.5%; with RXF 393 renal, 66.3%; in the assay with SF-268 CNS it was 64.1%; in the assay on SF-295 CNS, 76.2%. Further, the growth is 75.1% in the assay on SF-539 CNS, 89.7% in the assay with UACC-257 melanoma, 86.6% in the assay with M14 melanoma and 75.1% in the assay with HCT-15 colon.
`COC(=O)C1=NNC(=S)N(c2cc(C)[nH]n2)C(=O)C1`: the growth is 93.7% with K-562 leukemia; 93.2% with MALME-3M melanoma; 110% with MDA-MB-231 breast; 111% with RXF 393 renal; 102% in the assay with SF-268 CNS; 96.3% in the assay with SF-295 CNS. Also, the growth was 102% with SF-539 CNS, 100% in the assay with UACC-257 melanoma, 102% in the assay with M14 melanoma and 102% with HCT-15 colon.
Turning to `CSc1nc(=O)n(Cc2ccc(F)cc2)c(=O)n1Cc1ccc(C)cc1`, the growth in the assay with K-562 leukemia was 91.1%; with MALME-3M melanoma, 97.6%; in the assay with MDA-MB-231 breast it was 103%; with RXF 393 renal it was 113%; in the assay with SF-268 CNS it was 96.6%; in the assay on SF-295 CNS, 79.8%. For the same compound, the growth with SF-539 CNS is 108%; in the assay on UACC-257 melanoma it was 106%; in the assay with M14 melanoma, 99.7%; with HCT-15 colon, 102%.
`COc1ccc(-c2nc(-c3nc4ccc(OC)cc4[nH]3)cc3c2[nH]c2ccccc23)cc1`: the growth in the assay on K-562 leukemia is 16.2%; with MALME-3M melanoma it was 58.6%; in the assay with MDA-MB-231 breast, 59.5%; in the assay on RXF 393 renal it was 43%; in the assay with SF-268 CNS it was 48.8%; in the assay with SF-295 CNS, -13.1% (active). For the same compound, the growth with SF-539 CNS is 51.6%; with UACC-257 melanoma it was 70.5%; in the assay on M14 melanoma, 34.7%; with HCT-15 colon, 28.7%.
Take `COc1ccc(C2=NN(C(=O)c3ccc(S(C)(=O)=O)cc3)C(c3ccc(OC)c(OC)c3)C2)c(OC)c1` (stereo not given): the growth in the assay on K-562 leukemia was 77.2%; with MALME-3M melanoma, 113%; in the assay on MDA-MB-231 breast it was 95.2%; in the assay with RXF 393 renal it was 105%; in the assay with SF-268 CNS it was 89%; with SF-295 CNS, 98.7%. In addition, the growth in the assay on SF-539 CNS is 102%; in the assay with UACC-257 melanoma, 92.2%; in the assay on M14 melanoma, 103%; with HCT-15 colon, 99.4%.
In the case of `COc1cc(Cl)cc(-c2nn(-c3cccc(NC(=O)c4ccc(N5CCOCC5)c(C(F)(F)F)c4)c3)cc2-c2ccncc2)c1`, the growth in the assay on K-562 leukemia is 4.03% (active); in the assay on MALME-3M melanoma, 57.9%; in the assay on MDA-MB-231 breast, 11.4%; in the assay on RXF 393 renal, 12.4%; in the assay with SF-268 CNS, 67.3%; in the assay on SF-295 CNS, 2.6% (active). For the same compound, the growth in the assay on SF-539 CNS was 52.1%; in the assay with UACC-257 melanoma it was 63.6%; in the assay with M14 melanoma, 56.7%; in the assay on HCT-15 colon, 17.3%.
Take `CCCCCCc1cc(N=Nc2ccc(S(=O)(=O)Nc3cc(C)nc(C)n3)cc2)c(O)cc1O`: the growth in the assay on K-562 leukemia was 93.8%; in the assay on MALME-3M melanoma, 93.1%; in the assay with MDA-MB-231 breast, 111%; with RXF 393 renal, 118%; in the assay with SF-268 CNS it was 110%; in the assay on SF-295 CNS it was 98.7%. The growth in the assay on SF-539 CNS is 97.1%; in the assay on UACC-257 melanoma, 102%; in the assay on M14 melanoma, 94.2%; in the assay with HCT-15 colon it was 103%.
`FC(F)(F)c1ccc(-c2cnc(Cl)nc2N2CCC3(CC2)OCCO3)cc1`: the growth in the assay on K-562 leukemia is 93.2%; in the assay with MALME-3M melanoma it was 78.4%; with MDA-MB-231 breast, 102%; with RXF 393 renal it was 105%; in the assay with SF-268 CNS it was 93.5%; in the assay on SF-295 CNS, 89.7%. The growth in the assay on SF-539 CNS is 99.3%; with UACC-257 melanoma it was 106%; in the assay on M14 melanoma, 96.6%; with HCT-15 colon, 93.6%.
With `Cn1c([N+](=O)[O-])cnc1/C=C1\Oc2ccc(Cl)cc2C1=O`, the growth is 1.86% (active) with K-562 leukemia; -55% (active) with MALME-3M melanoma; -22.5% (active) in the assay on MDA-MB-231 breast; -70.5% (active) in the assay on RXF 393 renal; -32.1% (active) in the assay on SF-268 CNS; -17.3% (active) with SF-295 CNS. The growth is -50.3% (active) in the assay on SF-539 CNS, -41.7% (active) with UACC-257 melanoma, -33% (active) in the assay with M14 melanoma and -8.74% (active) in the assay on HCT-15 colon.
Take `Cc1cn(C2CCCCO2)c(=O)nc1NO` (stereo not given): the growth with K-562 leukemia was 101%; with MALME-3M melanoma, 137%; in the assay on MDA-MB-231 breast it was 106%; with RXF 393 renal it was 119%; with SF-268 CNS it was 103%; in the assay on SF-295 CNS, 106%. For the same compound, the growth in the assay with SF-539 CNS is 96.1%; in the assay on UACC-257 melanoma, 106%; with M14 melanoma it was 113%; with HCT-15 colon, 100%.
On to `COc1ccccc1/C=C/C(=O)c1ccccc1`, for which the growth with K-562 leukemia is 6.19% (active); in the assay on MALME-3M melanoma, 90.8%; with MDA-MB-231 breast, 80.5%; in the assay on RXF 393 renal, 92%; with SF-268 CNS, 87.9%; in the assay on SF-295 CNS it was 101%. Also, the growth in the assay with SF-539 CNS is 92%; with UACC-257 melanoma, 94.3%; in the assay on M14 melanoma, 85.7%; with HCT-15 colon, 61.6%.

Source of the values: PubChem BioAssay (NCI).
